Compound activity as filed in PubChem BioAssay.
Shown are actives, neighbours in structure and some others; about 2.5% of the full set was active somewhere.
miR-21 reporter: qHTS Assay for Modulators of miRNAs and/orActivators of miR-21. Potency, µM (doses to about 38.3 µM), usual class: activators. 340,000 tested, under 10 active. HeLa miR-21 FLuc reporter, luciferase, 48 h;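 further: miR-21 action dims this reporter so a rising signal means less miR-21 action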
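Compounds were titrated across several concentrations (up to approximately 40 uM) and incubated 48 hours with HeLa miR-21-FLuc reporter cells (miR-21 target sequence downstream of FLuc, endogenous miR-21). Readout was firefly luciferase luminescence after lytic detection reagent.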
TrxR1 substrate: qHTS Assay for Substrates of Mammalian Selenoprotein Thioredoxin Reductase 1 (TrxR1): qHTS; 390,000 tested, 0.01% active; Potency, µM (series often up to 114 µM); AID 588456, 2011; purified TrxR1 substrate turnover, NADPH consumption readout; Thioredoxin reductase 1, cytoplasmic (Rattus norvegicus), O89049; further: nearly all actives have a fitted effect of over 50% in size
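Rat TrxR1, dispensed at 90 nM, was prereduced with 400 uM NADPH (final) for 5 min at ~22 deg C, then incubated with compound 15 min before 400 uM selenite. A first-read NADPH fluorescence drop versus no-compound background flagged substrates.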
rTrxR1 inhibitor: qHTS Assay for Inhibitors of Mammalian Selenoprotein Thioredoxin Reductase 1 (TrxR1): qHTS; Thioredoxin reductase 1, cytoplasmic (Rattus norvegicus), O89049; recombinant rTrxR1, NADPH fluorescence consumption, selenite substrate; Potency, µM (series often up to 114 µM), usual class: inhibitors; 390,000 tested, 1% active; AID 588453, 2011; further: nearly all actives have a fitted effect of over 65% in size
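Rat TrxR1 (90 nM in the dispensed reagent) was pre-reduced with 400 uM NADPH for 5 min at room temperature, then incubated with compound for 15 min. After 400 uM selenite was added, NADPH fluorescence (Ex 340/Em 450 nm) was followed for 8 min.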
Apoferritin bind: qHTS Assay for Identification of Novel General Anesthetics | Potency, µM (titrated, usually from 77.5 µM), hits mostly inhibitors | Ferritin light chain (Equus caballus), P02791 | apoferritin/1-aminoanthracene competitive binding, fluorescence | 350,000 tested, 0.074% active; further: nearly all actives have a fitted effect of over 20% in size
Target sequence (P02791 2-175 limits assumed): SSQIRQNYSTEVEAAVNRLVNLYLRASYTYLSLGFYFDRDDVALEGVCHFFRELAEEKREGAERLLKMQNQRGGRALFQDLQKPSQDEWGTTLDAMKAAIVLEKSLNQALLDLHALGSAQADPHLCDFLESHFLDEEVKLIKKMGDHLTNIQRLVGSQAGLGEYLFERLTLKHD
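Steps: apoferritin (10 uM) was premixed with half-saturated 1-AMA in PBS, compounds were pin-transferred, plates stood 10 min at room temperature, fluorescence was read at 380/535 nm, and curves were fitted with a Hill equation.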
ClpP mod: qHTS Assay for Activators of ClpP; ATP-dependent Clp protease proteolytic subunit (Bacillus subtilis (strain 168)), P80244; 340,000 tested, 1.9% active; Potency, µM (top dose mostly 57.5 µM); purified B. subtilis ClpP, FRET peptide cleavage, 20 min; active means well fitted falling curve with a large enough effect; inconclusive means small, poorly fitted or top-dose-only effect; inactive means no such curve, though single readings can be large or run the other way; further: the source files actives as falling curves though it sought activators and does not explain the sign; nearly all actives have a fitted effect of over 65% in size
Target sequence (P80244 whole entry, looked up): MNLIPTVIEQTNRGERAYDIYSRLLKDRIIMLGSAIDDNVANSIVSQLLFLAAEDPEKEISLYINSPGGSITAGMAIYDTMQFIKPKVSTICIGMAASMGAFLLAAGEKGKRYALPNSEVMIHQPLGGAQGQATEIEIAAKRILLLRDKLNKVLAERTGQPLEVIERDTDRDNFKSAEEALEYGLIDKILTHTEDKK
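Buffer: 100 mM Tris/HCl pH8, 100 mM KCl, 0.05% low protease BSA, 2.5% glycerol, 0.01% Tween-20. ClpP 10 microg/mL final; 20 min RT; delta FRET normalized to ADEP and DMSO controls.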
A number is an active result; n = inactive; u = inconclusive; x = not tested or not shown; [ ] = remark or other dose. Unless noted, the call rests on the fitted dose curve; in most records, active means well fitted curve in the direction sought with a large enough effect; inconclusive means small, poorly fitted or top-dose-only effect, or another doubt; inactive means no such curve, though single readings can be large; an effect the other way counts as inactive or inconclusive.

SMILES	miR-21 reporter	TrxR1 substrate	rTrxR1 inhibitor	Apoferritin bind	ClpP mod
C=CCNC(=O)c1ccc(-c2ccc([N+](=O)[O-])cc2)o1	n	n	10µM	n	n
Cc1nn(C)c(C(=O)NNC(=S)NCC(C)C)c1Cl	n	n	n	n	8.91µM
CC(=O)N1CCCc2cc(S(=O)(=O)NC(C(=O)NC(C)c3ccccc3)C(C)C)ccc21 (configuration not stated)	n	n	n	n	n
CN1CCc2c(sc3c2C(=O)NC(c2cn(Cc4ccccc4)c4ccccc24)N3)C1 (configuration not stated)	n	n	n	n	16µM
O=C(Cn1ncc2c3ccccc3n(Cc3ccc(Cl)cc3)c2c1=O)NCc1ccccn1	n	n	n	n	n
C/C=C\C=C/C(=O)Nc1cccc(C2=NOC3(C2)C[C@@H](C(N)=O)N(C(=O)/C=C/C=C\C)C3)c1 (some centres not stated)	n	n	7.1µM	n	n
CCN1CCN(C(=O)CS(=O)Cc2nc(-c3cccc(C)c3)oc2C)CC1 (configuration not stated)	n	n	u	n	n
Cc1ccc(/C=C/C(=O)OCC(=O)NCCc2ccc(S(N)(=O)=O)cc2)o1	x	n[2.29 µM]	n[2.29 µM]	x	x
COc1ccc(N2CCN(C(=O)CN3C(=O)NC(C)(c4ccc5ccccc5c4)C3=O)CC2)cc1 (configuration not stated)	x	n	n	x	28µM
NS(=O)(=O)c1ccc(CNC(=O)/C=C/c2ccco2)cc1	n	n	18µM	n	n
N#Cc1cc(N)ccc1Sc1ccc(Cl)cc1	n	n	n	u	28µM
CCc1ccccc1NC(=O)C1CCCN(c2nnc(-n3c(C)ccc3C)s2)C1 (configuration not stated)	n	n	n	n	n
Cc1nc(=S)c2ccccc2[nH]1	n	n	n	n	n
O=C(NCCc1ccccc1)c1sc2ncccc2c1-n1cccc1	n	n	n	n	n
COc1ccc(C(=O)c2c(C(F)(F)F)oc3c2C(=O)c2ccccc2C3=O)cc1	n	n	n	u	3.2µM
N#Cc1c(N)nc(SCC(=O)NC2CCCCC2)c(C#N)c1-c1ccc(Cl)cc1	n	n	n	n	28.2µM
CCSC1(SCC)N=C(N)C2(C#N)C(c3ccc(F)cc3)C12C#N (configuration not stated)	u	n	32µM	u	n
O=C(C1CCN(S(=O)(=O)Cc2ccccc2)CC1)N1CCN(c2ccccc2F)CC1	n	n	n	n	n
Cc1ccc(Cl)cc1N1CCN(C(=O)CSc2ccsc2[N+](=O)[O-])CC1	n	n	u	n	28.2µM
COc1cccc(C2C(C(=O)c3cc4cccc(OC)c4o3)=C(O)C(=O)N2c2cc(C)on2)c1OC (configuration not stated)	n	n	n	n	n
COC(=O)c1ccc(-n2c(C)cc(-c3csc(NC(=O)c4ccc(S(=O)(=O)N(C)C)cc4)n3)c2C)cc1	n	n	n	n	n
CC(C)(C)c1ccc(C(=O)N2CCC(c3nc4ccccc4o3)CC2)cc1	n	n	n	n	n
CCC(=O)N1CCc2cc(S(=O)(=O)CCC(=O)NCc3ccccc3Cl)ccc21	n	n	n	n	n
CN(C)/[N+]([O-])=N/Oc1ccc([N+](=O)[O-])cn1	x	n	n	x	x
O=C(c1cnc(N2CCCCC2)c2ccccc12)N1CCN(c2ccc(F)cc2)CC1	n	n	n	n	n
SMILES	miR-21 reporter	TrxR1 substrate	rTrxR1 inhibitor	Apoferritin bind	ClpP mod
Cc1ccccc1N1C(=O)CC(N(O)c2ccccc2)C1=O (configuration not stated)	n	n	n	n	n
COc1ccc(OCC(=O)OCC(=O)NCc2ccco2)cc1	n	n	n	n	28µM
Cn1nnnc1SCCNCc1ccc(OCc2ccc(Cl)cc2)cc1	n	n	n	28µM	n
CC1(C(=O)Nc2cccc(Br)c2)Cc2ccccc2C(=O)O1 (configuration not stated)	n	n	n	u	n
COc1cccc2cc(C(=O)C3=C(O)C(=O)N(c4cc(C)on4)C3c3cccs3)oc12 (configuration not stated)	n	n	50.1µM	u	n
Cc1ccc(/C=C/C(=O)Nc2ccc(S(N)(=O)=O)cc2)o1	n	n	5µM	n	n
CCCCN1CCc2c([nH]c3ccccc23)C1=O	n	n	n	n	20µM
COC(=O)C1=C(C)N(c2ccc(S(N)(=O)=O)cc2)C(=O)C1	n	n	u	n	n
CN1CCN(C(=O)/C=C/c2ccc([N+](=O)[O-])o2)CC1	n	n[2.29 µM]	u	n	n
CC(C)C(=O)OCc1cc(=O)n2nc(C3CC3)sc2n1	n	n	n	n	n
COc1ccc(C(=O)NC(Oc2ccccc2)C(Cl)(Cl)Cl)cc1 (configuration not stated)	n	n	11µM	n	n
CCOc1cc(CNC(=O)c2ccc3nc(C(C)C)oc3c2)cc(OCC)c1OCC	n	n	n	n	n
CC(=O)Nc1ccc(S(=O)(=O)N/N=C/c2ccc(C)o2)cc1	n	n	n	n	n
COCCNC(=O)Nc1cc(C(=O)NCc2ccc(C(C)C)cc2)ccc1N1CCCC1	n	n	n	u	n
Cc1ccc(CNC(=O)C2CCN(S(=O)(=O)c3cc(-c4noc(C)n4)ccc3C)CC2)cc1	n	n	n	n	n
Cc1ccc(N2C(N)=NC(N)=NC23CCCC3)c(C)c1	n	n	n	n	28.2µM
N#Cc1nc(-c2ccc(COc3ccccc3)o2)oc1N1CCN(c2ccccc2)CC1	n	n	n	n	15.8µM
O=C(OC1CCOC1=O)c1cc(-c2ccc(Br)cc2)nc2ccccc12 (configuration not stated)	n	n	n	n	u
C/C=C\C=C\C(=O)N1CC2(CC(c3cccc(NC(=O)CC(c4ccccc4)c4ccccc4)c3)=NO2)C[C@H]1C(N)=O (some centres not stated)	n	n	u	n	n
CC(=O)/C=C1\C(=O)N(C)c2ccccc21	x	n	30µM	x	x
CCN(CCO)C1CC(=O)N(c2ccccc2C)C1=O (configuration not stated)	n	n	50.1µM	n	n
